Most compounds without a hit are left out; they make up all but 4% or so of the library.
RAD52 anneal inh = RAD52 (human) annealing inhibition; P43351; recombinant RAD52 DNA annealing, FRET fluorescence; inhibition, % at 18.7 µM; 360,000 tested, 0.46% active; AID 651710;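 active = every replicate showing at least 50% inhibition; inconclusive = mean inhibition at least 50% but not in every replicate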
AF4-AF9 inh = inhibitors of human MLL-AF4/AF9 interaction; AlphaScreen, biotin-AF4 peptide binding to FLAG-AF9; 350,000 tested, 0.47% active; P42568; AID 651704; inhibition, % at 10 µM;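 active = every replicate reaching a set inhibition limit, whatever the replicate mean, cut at about 25% in these data; inconclusive = mean inhibition reaches that limit but some replicates miss it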
FGF22 binding-1 = shifts melting point of recombinant human FGF22; recombinant FGF22 thermal shift, SYPRO orange fluorescence; percent of sucrose octasulfate shift, DMSO zero; activity (Tm shift, normalised), % at 9.99 µM; 340,000 tested, 1.5% active; AID 651658;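 active = mean Tm shift, scaled 0 neutral to 100 positive control, at about 1.3% or above, every replicate too, limit read from the data; inconclusive = no clear call, values can overlap the other calls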
DENV2 CPE = inhibitors of DENV2 cytopathic effect; DENV2-infected cells, cytopathic effect rescue, plate reader; CPE inhibition, % at 9.99 µM; 350,000 tested, 1.7% active; in the data active = CPE inhibition above about 20%, passing the limit was not always enough; inconclusive = no clear call, values can overlap the other calls; tested in BHK-21 cells
ERAP1 inh = inhibitors of human ERAP1 aminopeptidase. Q9NZ08. recombinant ERAP1, Leu-AMC fluorescence, 60 min. inhibition, % at 10.7 µM. 340,000 tested, 0.15% active;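 active = mean replicate inhibition of at least 30%, or all replicates individually reaching that 30% level; inactive = mean below 30% and not every replicate reaching it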
Target sequence (Q9NZ08 whole entry, looked up): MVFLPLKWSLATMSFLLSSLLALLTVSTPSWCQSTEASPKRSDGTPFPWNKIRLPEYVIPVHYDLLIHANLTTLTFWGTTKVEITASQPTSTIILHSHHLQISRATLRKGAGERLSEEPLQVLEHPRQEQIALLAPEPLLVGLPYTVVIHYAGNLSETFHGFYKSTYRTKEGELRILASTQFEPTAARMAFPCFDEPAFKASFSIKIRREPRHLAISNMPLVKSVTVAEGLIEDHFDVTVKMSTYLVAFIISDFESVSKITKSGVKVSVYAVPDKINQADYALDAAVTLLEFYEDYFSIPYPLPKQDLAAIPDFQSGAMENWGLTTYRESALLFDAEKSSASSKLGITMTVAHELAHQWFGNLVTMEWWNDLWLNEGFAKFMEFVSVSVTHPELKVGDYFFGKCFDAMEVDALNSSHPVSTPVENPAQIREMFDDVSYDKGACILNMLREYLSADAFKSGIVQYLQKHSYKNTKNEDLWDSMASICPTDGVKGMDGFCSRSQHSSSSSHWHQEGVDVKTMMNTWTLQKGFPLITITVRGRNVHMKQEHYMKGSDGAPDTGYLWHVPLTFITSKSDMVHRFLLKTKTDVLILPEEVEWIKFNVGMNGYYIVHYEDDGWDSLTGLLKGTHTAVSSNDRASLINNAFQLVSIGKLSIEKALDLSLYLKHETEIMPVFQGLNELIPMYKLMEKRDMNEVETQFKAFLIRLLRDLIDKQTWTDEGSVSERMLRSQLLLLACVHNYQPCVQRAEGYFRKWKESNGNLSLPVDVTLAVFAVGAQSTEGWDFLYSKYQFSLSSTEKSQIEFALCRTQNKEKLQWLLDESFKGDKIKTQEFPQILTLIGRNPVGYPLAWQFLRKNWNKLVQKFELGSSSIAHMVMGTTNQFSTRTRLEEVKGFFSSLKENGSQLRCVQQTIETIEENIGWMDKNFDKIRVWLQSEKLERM
FGF22 binding-2 = binders of human FGF22 by thermal shift; shares compounds with FGF22 binding-1; recombinant FGF22 thermal shift, SYPRO orange fluorescence; 1,000 tested, 2% active; thermal shift activity, °C (ΔTm) at 38 µM;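 active = fitted rise in melting shift crosses a set limit at or below the top valid dose tested; inconclusive = flat fit at mid-level activity, or a poor quality fit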
FGF22 TSA = binds human FGF22 shifting its melting temperature. Thermal shift assay, SYPRO orange, melting temperature shift. shares compounds with FGF22 binding-1. 50 tested, under 10 active. Tm shift (activity), % at 38 µM;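 active = compounds whose fitted dose curve of melting temperature shift rises past a set threshold within the tested doses; inconclusive = flat curve at moderate activity, or poor curve fit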
SYPRO no-protein = shows thermal shift signal without protein, FGF22 counter-screen; compound-only SYPRO orange thermal shift counter-screen, no protein; AC50, µM (highest dose often 38 µM); 1,000 tested, 2% active; shares compounds with FGF22 binding-1; AID 743019;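 active = rising signal whose fitted curve reaches the 0.54 level within the top valid dose, showing a melting point, actives reach about 13 µM in these data; inactive = the rest, including activity in the opposite direction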; note: value is where the raw curve crosses a fixed level and not half-maximal
Hits are given with their value; – = inactive; ? = inconclusive; · = not tested or not shown.

SMILES	RAD52 anneal inh	AF4-AF9 inh	FGF22 binding-1	DENV2 CPE	ERAP1 inh	FGF22 binding-2	SYPRO no-protein	others
C[C@@H]1CN([C@@H](C)CO)C(=O)c2cc(C#CC3CCCCC3)cnc2O[C@@H]1CN(C)C(=O)Cc1ccccn1	–	–	–	–	–	·	·
Cc1[nH]c2ccc(C(=O)OCC(=O)Nc3cccc(S(N)(=O)=O)c3)cc2c1C	–	–	1.6	–	–	·	–	FGF22 TSA=–
COc1ccc(/C(=N\Nc2ccccc2C(=O)O)c2ccccc2)cc1	–	–	1.8	–	–	–	–
CCC(=O)N1C[C@@H](C)[C@@H](OC)CN(C)C(=O)c2cc(NC(=O)C3CC3)ccc2OC[C@H]1C	–	–	–	–	–	·	·
C[C@H](CO)N1C[C@H](C)[C@H](CN(C)S(=O)(=O)c2ccccc2)Oc2c(NC(=O)C3CCOCC3)cccc2C1=O	–	–	–	–	–	·	·
O=S(=O)(O)c1cccc2cccc(Nc3ccccc3)c12	–	–	1.5	–	43	–	–
CN1C[C@@H]2[C@H](c3ccccc31)[C@@H](CO)N2C(=O)CN1CCOCC1	–	·	–	–	·	·	·
O=C(O)c1cc(-c2ccc(/C=N/N3C(=O)C4C5C=CC(CC5)C4C3=O)o2)ccc1Cl (stereo not drawn)	–	–	–	–	–	·	·
O=C(NNC(=O)C1CCN(S(=O)(=O)c2ccccc2C(F)(F)F)CC1)c1ccccc1O	–	–	2.6	–	–	–	–
COc1ccc(C)cc1NS(=O)(=O)c1ccc(NS(=O)(=O)c2ccc(NC(C)=O)cc2)cc1	–	–	2.9	–	–	–	–	FGF22 TSA=–
COc1cccc(C2NC(=O)NC(C)=C2C(=O)Nc2ccc(C)cc2)c1OC (stereo not drawn)	–	–	–	–	–	·	·
C[C@H]1CN([C@@H](C)CO)C(=O)c2cc(C#CC3CC3)cnc2O[C@H]1CN(C)S(=O)(=O)c1cccc(F)c1	–	–	–	?	–	·	·
Cc1cc(C(=O)O/N=C(\N)c2ccncc2)ccc1[N+](=O)[O-]	–	–	18.2	–	·	–	–
COc1cccc(-c2ccc([C@H]3[C@H]4CN(C(=O)C5CCCCC5)CC(=O)N4[C@H]3CO)cc2)c1	–	–	·	–	–	·	·
O=C(C[C@@H]1C=C[C@H](NC(=O)C2CC2)[C@@H](CO)O1)NCCCN1CCOCC1	–	–	–	–	–	·	·
CCc1noc(C)c1C(=O)NNC(=O)c1ccccc1	–	–	–	–	–	·	·
CCOC(=O)c1c(C)[nH]c(C)c1C(=O)COC(=O)/C=C/c1ccccc1[N+](=O)[O-]	–	–	2.0	?	–	–	–
O=C(Nc1ccc(Cc2ccncc2)cc1)c1cccc([N+](=O)[O-])c1	–	–	–	–	–	·	·
Cc1ccccc1C(=O)NCC(=O)OC(C)C(=O)Nc1cccc(S(=O)(=O)N2CCOCC2)c1 (stereo not drawn)	–	–	1.5	–	–	–	–
O=[N+]([O-])c1cccc(S(=O)(=O)Nc2ccc(S(=O)(=O)Nc3nccs3)cc2)c1	–	–	1.6	–	–	–	–
COc1cc(-c2cnc3c(NC(C)=O)cc(-c4cccc(C(=O)NCCO)c4)cn23)cc(OC)c1OC	–	–	–	–	–	·	·
CCC(=O)N(C)C[C@@H]1Oc2cc(C#CC3CC3)ccc2S(=O)(=O)N([C@@H](C)CO)C[C@@H]1C	–	–	–	–	–	·	·
CC1CCN(Cc2c(C(=O)N/N=C/c3ccc(OC(C)C)cc3)nnn2-c2nonc2N)CC1	–	–	1.5	–	–	–	–
Nc1nc(-c2cccnc2)nn1C(=O)c1ccc(F)cc1	–	–	1.7	–	–	–	–
CC(C)c1ccc(NC2CCCN(C(=O)c3cc(C(C)C)[nH]n3)C2)cc1 (stereo not drawn)	–	–	28	–	–	–	–
SMILES	RAD52 anneal inh	AF4-AF9 inh	FGF22 binding-1	DENV2 CPE	ERAP1 inh	FGF22 binding-2	SYPRO no-protein	others
CN(C)C(=O)[C@H]1[C@H](CO)[C@H]2Cn3c(ccc(-c4ccccc4F)c3=O)[C@@H]1N2C(=O)c1ccncc1	–	–	–	–	–	·	·
Cc1ccc(S(=O)(=O)N2C[C@@H](O)COC[C@@H]3O[C@@H](CC(=O)NCc4ccc(Cl)c(Cl)c4)CC[C@H]32)cc1	–	–	1.4	–	–	–	–	FGF22 TSA=–
Cc1cccc(NS(=O)(=O)c2ccc(-c3ccc(=O)[nH]n3)o2)c1	–	–	–	–	–	·	·
CO[C@@H]1CN(C)C(=O)c2ccc(NC(=O)c3ccc(F)cc3)cc2OC[C@H](C)N(C(=O)CN(C)C)C[C@H]1C	–	–	–	?	–	·	·
CCc1cccc(NS(=O)(=O)c2ccc3c(c2)NC(=O)CC(=O)N3)c1	–	–	1.7	–	–	–	–
COc1cccc(S(=O)(=O)Nc2ccc3c(c2)[C@@H]2C[C@H](CC(=O)NC4CCCCC4)O[C@@H](CO)[C@@H]2O3)c1	–	–	1.6	–	–	–	–
COc1cccc(S(=O)(=O)N2C[C@@H](O)COC[C@@H]3O[C@@H](CC(=O)Nc4ccccc4)CC[C@H]32)c1	–	–	1.3	–	–	–	–
COc1ccc(NS(=O)(=O)c2cccc(C(=O)NNC(=O)c3ccccc3O)c2)cc1	–	–	2.0	–	–	–	–
CC(=O)N1[C@H](CO)[C@H](c2ccccc2)[C@H]1CN(C(=O)c1cccc(F)c1)C(C)C	–	–	1.7	–	–	–	–
CO[C@@H]1CN(C)C(=O)c2ccc(NS(=O)(=O)c3ccc(Oc4ccccc4)cc3)cc2OC[C@H](C)NC[C@@H]1C	–	–	1.2	–	–	–	–
O=[N+]([O-])c1cccc(S(=O)(=O)Nc2ccc(-c3ccc(N4CCCC4)nn3)cc2)c1	–	–	1.6	–	–	–	–
CCN(CC)CCCNC(=O)CCC(=O)Nc1ccc2nc(N3CCCCC3)cc(C)c2c1	–	–	–	–	–	·	·
O=C(CN1CCN(C(=O)c2cncn2-c2ccc(F)cc2)CC1)Nc1ccccc1C(F)(F)F	–	–	–	–	–	·	·
COc1ccc(C(C)(NC(C)=O)c2nc(-c3ccncc3)cs2)cc1 (stereo not drawn)	–	–	18	?	–	–	–
COc1ccc(N(C)S(=O)(=O)c2cccc(C(=O)Nc3ccc(N4CCOCC4)cc3)c2)cc1	–	–	2.3	–	–	–	–
O=C(C[C@H]1CC[C@@H]2[C@H](COC[C@H](O)CN2S(=O)(=O)c2cccc(Cl)c2)O1)Nc1ccccc1	–	–	1.4	–	–	–	–	FGF22 TSA=–
O=C(C[C@@H]1C[C@H]2c3cc(NC(=O)C4CCC4)ccc3O[C@H]2[C@@H](CO)O1)NCc1cc(F)ccc1F	–	–	28.1	–	–	–	–
C[C@@H]1CN([C@@H](C)CO)C(=O)c2cccc(NS(=O)(=O)c3ccc(Cl)cc3)c2O[C@H]1CN(C)CC1CC1	–	–	–	–	–	·	·
COc1ccc(C(=O)C2CCCN(C(=O)c3cc(C(C)C)no3)C2)cc1F (stereo not drawn)	–	–	9.8	–	–	–	–
Cn1ncc2c(Nc3ccc(Cl)c(Cl)c3)ncnc21	–	–	9.1	–	–	–	–

Screens as filed in PubChem.
